This passage reports Potency and outcome results from PubChem BioAssay (Tox21).

A short description of assay [1]: qHTS assay for small molecule agonists of the p53 signaling pathway - cell viability (AID 651633; calls by dose curve;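 note: p53RE-bla HCT reporter cells with a stable beta-lactamase p53 reporter; series mostly up to about 83 µM; nearly all actives have a fitted effect of over 30% in size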). In short, it runs like this: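 p53RE-bla cells were treated with compound for 16 hours at 37 C. Cytotoxicity was then measured as CellTiter-Glo luminescence after 30 min at room temperature.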
A general note: qHTS replaces the single test concentration by a dilution series.

The nature of assay [2]: qHTS assay to test for compound auto fluorescence at 535 nm (green) in HepG2 cells (AID 720675).
The nature of assay [3]: qHTS assay to test for compound auto fluorescence at 590 nm (red) in HEK293 cells (AID 720679). The procedure, abridged:
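Each well held 2,000 HEK293 cells in medium containing 10% dialyzed FBS. Following 4-5 hr attachment at 37C, 23 nL test compound or DMSO was added; plates sat overnight, and red fluorescence (540/590nm) was recorded.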

Assay [4] can be described thus: qHTS assay to test for compound auto fluorescence at 535 nm (green) in HepG2 cell free culture (AID 720686).
Assay [5] deals with Glucocorticoid receptor (Homo sapiens) (UniProt P04150). Put plainly: qHTS assay to identify small molecule agonists of the glucocorticoid receptor (GR) signaling pathway (AID 720691; active = well fitted activation curve with a large enough effect in the signal ratio in the repeat runs, not every such curve was filed as active; the % refers to the signal ratio). The procedure, abridged:
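Fluorescence intensity from LiveBLAzer B/G FRET substrate (2 h, room temperature) reports beta-lactamase expression driven by the glucocorticoid response element in GR-bla HeLa cells after 18 h compound exposure at 37 C.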

The nature of assay [6]: qHTS assay for identifying genotoxic compounds that show differential cytotoxicity against isogenic chicken DT40 cell lines with known DNA damage response pathways - wild type cell line (AID 743012). Note: nearly all actives have a fitted effect of over 60% in size. Note: potency is the fitted concentration of half-maximal effect. In short, it runs like this:
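Wild type DT40, 300 cells/well, ~0.5 h settle at 37 C/5% CO2; compounds in DMSO added by pintool; 40 h at 37 C/5% CO2; CellTiter-Glo, 30 min RT; luminescence.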

A short description of assay [7]: qHTS assay for identifying genotoxic compounds that show differential cytotoxicity against isogenic chicken DT40 cell lines with known DNA damage response pathways - Rev3 mutant cell line (AID 743014). Note: nearly all actives have a fitted effect of over 55% in size. Note: potency is the fitted concentration of half-maximal effect.
A short description of assay [8]: qHTS assay for identifying genotoxic compounds that show differential cytotoxicity against isogenic chicken DT40 cell lines with known DNA damage response pathways - Rad54/Ku70 mutant cell line (AID 743015). Note: nearly all actives have a fitted effect of over 60% in size. Note: potency is the fitted concentration of half-maximal effect.
The nature of assay [9]: qHTS assay to identify small molecule antagonists of the androgen receptor (AR) signaling pathway - cell viability counter screen (AID 743033; note: nearly all actives have a fitted effect of over 45% in size).
Assay [10] is described as follows: qHTS assay to identify small molecule antagonists of the thyroid receptor (TR) signaling pathway (AID 743065). Note: nearly all actives have a fitted effect of over 55% in size. Note: potency is the fitted concentration of half-maximal effect. In short, it runs like this:
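GH3.TRE-Luc rat pituitary cells (two TREs driving luciferase) were dosed with compound, then stimulated with 1 nM T3 (final) for 23.5 h at 37 C. ONE-Glo luminescence was the read-out, with CellTiter-Fluor fluorescence as the cytotoxicity counter-screen.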

The nature of assay [11]: qHTS assay to identify small molecule antagonists of the estrogen receptor alpha (ER-alpha) signaling pathway - cell viability counter screen (AID 743074; calls by dose curve;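 note: HEK293 cells carrying ER-alpha-UAS-bla reporter stimulated with 17beta-estradiol; nearly all actives have a fitted effect of over 45% in size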).
Assay [12] has as its target Estrogen receptor (Homo sapiens) (UniProt P03372). Put plainly: qHTS assay to identify small molecule agonists of the estrogen receptor alpha (ER-alpha) signaling pathway (AID 743075; calls by dose curve;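 note: HEK293 GripTite cells with ER-alpha and UAS-driven beta-lactamase reporter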).
The nature of assay [13]: qHTS assay to identify small molecule antagonists of the estrogen receptor alpha (ER-alpha) signaling pathway using the BG1 cell line (AID 743080; calls by dose curve; note: series mostly up to about 70 µM; nearly all actives have a fitted effect of over 25% in size). In short, it runs like this:
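Antagonist mode: compounds in DMSO were pinned onto BG1-Luc-4E2 cells alongside 17beta-estradiol agonist, incubated 21.5 h, and ERE-driven luciferase measured with ONE-Glo. Cytotoxicity was multiplexed using CellTiter-Fluor fluorescence.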

Assay [14] in a line: qHTS assay to identify small molecule that activate the aryl hydrocarbon receptor (AhR) signaling pathway - cell viability counter screen (AID 743086). Note: nearly all actives have a fitted effect of over 45% in size. Note: potency is the fitted concentration of half-maximal effect. In short, it runs like this: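 HepG2-AhR-luc (HG2L7.5c1) cells, 4000/well, treated 24 h at 37 C with compound; viability measured as CellTiter-Fluor fluorescence after 30 min in the same wells as the luciferase read.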
The target of assay [15] is Peroxisome proliferator-activated receptor gamma (Homo sapiens) (UniProt P37231). Put plainly: qHTS assay to identify small molecule agonists of the peroxisome proliferator-activated receptor gamma (PPARg) signaling pathway (AID 743094; active = well fitted activation curve with a large enough effect in the signal ratio in the repeat runs, not every such curve was filed as active; the % refers to the signal ratio). In short, it runs like this:
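Beta-lactamase FRET fluorescence was the read-out after a 1 h room-temperature substrate step, following 17 h compound treatment at 37C of HEK293H cells expressing a UAS-driven bla reporter responsive to PPARg.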

The nature of assay [16]: qHTS assay to identify small molecule antagonists of the androgen receptor (AR) signaling pathway using the MDA cell line - cell viability counter screen (AID 743041; note: nearly all actives have a fitted effect of over 45% in size). The procedure, abridged:
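MDA-kb2 AR-luc cells (MMTV-luciferase, AR/GR responsive) treated with compounds plus R1881 agonist for 16 h at 37C. CellTiter-Fluor added at 15.5 h; fluorescence read after 30 min in the same wells.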

Assay [17] concerns thyroid hormone receptor (rat, GH3 cells). The assay can be described thus: qHTS assay to identify small molecule agonists of the thyroid receptor (TR) signaling pathway (AID 743066; calls by dose curve).
The nature of assay [18]: qHTS assay to identify small molecule antagonists of the estrogen receptor alpha (ER-alpha) signaling pathway using the BG1 cell line - cell viability counter screen (AID 743081).
Assay [19] has as its target Estrogen receptor (Homo sapiens) (UniProt P03372). The assay can be described thus: qHTS assay to identify small molecule agonists of the estrogen receptor alpha (ER-alpha) signaling pathway using the BG1 cell line (AID 743079). Note: nearly all actives have a fitted effect of over 20% in size.
Assay [20] has as its target Nuclear receptor subfamily 1 group I member 2 (Homo sapiens) (UniProt O75469). The assay can be described thus: CYP3A4 induction through human pregnane X receptor (PXR) by small molecules, qHTS assay (AID 1346984). Note: nearly all actives have a fitted effect of over 40% in size. Note: potency is the fitted concentration of half-maximal effect. In short, it runs like this: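 Luminescence readout: luciferase signal after One-Glo (30 min, room temperature), following 3 h at 37C with 3uM final Luciferin-IPA P450 substrate. Cells were DPX-2 (HepG2, PXR/CYP3A4-luc co-transfected) dosed for 24 h.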

Inconclusive results are not listed. Activity calls are given as the source filed them. Unless noted, calls come from the whole dose curve; as a rule, active = well fitted curve in the direction sought with a large enough effect in the repeat runs; inconclusive = weak or mixed curves; inactive = no such curve, though single readings can be large; an effect the other way counts as inactive or inconclusive.

Peroxisome proliferator-activated receptor gamma (Homo sapiens), sequence (P37231 whole entry, looked up): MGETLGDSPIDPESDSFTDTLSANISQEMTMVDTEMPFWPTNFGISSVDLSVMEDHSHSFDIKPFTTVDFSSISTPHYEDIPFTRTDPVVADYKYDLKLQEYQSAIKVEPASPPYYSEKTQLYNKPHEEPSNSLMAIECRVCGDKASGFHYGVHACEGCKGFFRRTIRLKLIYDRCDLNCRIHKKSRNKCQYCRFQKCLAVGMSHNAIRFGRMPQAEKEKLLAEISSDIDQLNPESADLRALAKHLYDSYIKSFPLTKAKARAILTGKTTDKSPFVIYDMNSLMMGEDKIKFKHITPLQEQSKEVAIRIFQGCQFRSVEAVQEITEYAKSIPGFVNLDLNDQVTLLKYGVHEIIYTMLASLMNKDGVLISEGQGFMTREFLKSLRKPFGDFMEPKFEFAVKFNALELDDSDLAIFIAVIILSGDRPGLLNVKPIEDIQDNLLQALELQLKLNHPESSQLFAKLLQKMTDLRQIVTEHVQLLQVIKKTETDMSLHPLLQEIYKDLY
Estrogen receptor (Homo sapiens), sequence (P03372 whole entry, looked up): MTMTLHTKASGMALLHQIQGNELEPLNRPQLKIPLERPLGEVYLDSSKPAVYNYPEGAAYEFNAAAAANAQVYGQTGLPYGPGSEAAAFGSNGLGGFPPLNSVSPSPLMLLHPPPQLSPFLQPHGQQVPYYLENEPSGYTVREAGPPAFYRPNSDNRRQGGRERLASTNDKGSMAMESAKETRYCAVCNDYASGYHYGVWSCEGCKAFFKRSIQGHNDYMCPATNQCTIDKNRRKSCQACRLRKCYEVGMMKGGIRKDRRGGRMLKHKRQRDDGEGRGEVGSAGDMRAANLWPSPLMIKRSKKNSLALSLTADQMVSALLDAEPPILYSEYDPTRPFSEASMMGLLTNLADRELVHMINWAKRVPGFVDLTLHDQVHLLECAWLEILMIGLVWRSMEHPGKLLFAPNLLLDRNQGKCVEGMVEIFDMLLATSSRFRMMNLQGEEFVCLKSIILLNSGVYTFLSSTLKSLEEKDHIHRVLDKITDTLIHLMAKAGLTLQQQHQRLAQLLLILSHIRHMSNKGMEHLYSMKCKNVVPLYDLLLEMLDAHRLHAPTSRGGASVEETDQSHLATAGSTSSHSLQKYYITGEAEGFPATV
Glucocorticoid receptor (Homo sapiens), sequence (P04150 whole entry, looked up): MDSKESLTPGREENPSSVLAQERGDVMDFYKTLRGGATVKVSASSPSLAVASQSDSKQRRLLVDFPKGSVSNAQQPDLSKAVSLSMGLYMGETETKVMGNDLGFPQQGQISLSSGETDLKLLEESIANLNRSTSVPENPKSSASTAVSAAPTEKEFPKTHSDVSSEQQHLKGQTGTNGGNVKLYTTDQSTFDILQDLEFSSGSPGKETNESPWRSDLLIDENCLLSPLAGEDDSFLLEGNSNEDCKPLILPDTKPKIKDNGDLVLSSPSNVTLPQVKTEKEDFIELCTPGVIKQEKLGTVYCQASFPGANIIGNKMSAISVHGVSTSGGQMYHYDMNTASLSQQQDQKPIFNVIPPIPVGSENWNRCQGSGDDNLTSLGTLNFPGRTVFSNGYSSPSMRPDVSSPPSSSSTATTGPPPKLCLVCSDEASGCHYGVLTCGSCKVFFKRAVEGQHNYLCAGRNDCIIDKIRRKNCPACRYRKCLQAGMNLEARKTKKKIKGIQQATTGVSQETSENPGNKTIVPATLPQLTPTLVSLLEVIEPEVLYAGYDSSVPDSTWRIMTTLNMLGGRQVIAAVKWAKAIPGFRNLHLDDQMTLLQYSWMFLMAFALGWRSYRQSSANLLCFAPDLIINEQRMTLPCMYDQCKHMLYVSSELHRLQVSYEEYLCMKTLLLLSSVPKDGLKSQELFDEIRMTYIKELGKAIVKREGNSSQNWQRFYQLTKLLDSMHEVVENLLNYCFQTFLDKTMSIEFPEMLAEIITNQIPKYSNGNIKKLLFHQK

For the compound `CCCSc1cc(OC)c(CCN)cc1OC`, the Potency result in assay [1], in assay [2], in assay [4], in [5], in assay [9] and in assay [11] was “inactive” in each case. For the same compound, the Potency result in [12], in assay [13] and in assay [15] was “inactive” throughout. Besides, the call in assay [3] was inactive. In addition, the Potency was 0.183 µM (active) in assay [6]; 0.258 µM (active) in assay [7]; 0.258 µM (active) in [8]; 32.5 µM (active) in assay [10]; 32.5 µM (active) in [14].

For the compound `O=C1C[C@@H]2OCC=C3CN4CC[C@]56c7ccccc7N1[C@H]5[C@H]2[C@H]3C[C@H]46` (tested in a mixture with another compound), the Potency result in assay [2], in assay [4], in assay [7], in assay [8], in assay [16] and in assay [10] was “inactive” in each case. For the same compound, the Potency entry in assay [17], in [11], in assay [18] and in assay [14] was “inactive” each time.

Regarding `CN1CC[C@@]23CCCC[C@@H]2[C@@H]1Cc1ccc(O)cc13`, the Potency result in assay [1], in [2], in [4], in assay [6], in [16] and in [11] was “inactive” throughout. Further, the Potency result in [12], in assay [13], in assay [18], in assay [14] and in assay [15] was “inactive” throughout. For the same compound, the result in assay [3] was inactive.

For the compound `C[C@H]1[C@H]2Cc3ccc(O)cc3[C@]1(C)CCN2CCc1ccccc1`, the Potency entry in [1], in assay [2], in assay [4], in assay [5], in assay [9] and in assay [17] was “inactive” each time. For the same compound, the Potency result in assay [11], in [12] and in assay [19] was “inactive” in each case. Further, the compound was classed as inactive in [3]. For the same compound, the Potency is 6.8 µM (active) in assay [6], 15.2 µM (active) in assay [7], 17.1 µM (active) in assay [8] and 27.1 µM (active) in assay [10].

Consider `C[C@H]1CC[C@]2(NC1)O[C@H]1C[C@H]3[C@@H]4CC[C@H]5C[C@@H](O)CC[C@]5(C)[C@H]4CC[C@]3(C)[C@H]1[C@@H]2C`, for which the Potency result in assay [1], in assay [4], in assay [6], in [7], in assay [8] and in assay [9] was “inactive” in each case. For the same compound, the Potency entry in assay [16], in [17], in assay [11], in [12], in assay [19] and in assay [13] was “inactive” throughout. Also, the Potency result in assay [18], in [14], in assay [15] and in assay [20] was “inactive” in each case. In assay [3], the compound was called inactive. Also, in assay [10], the Potency was 26.6 µM (active).

For the compound `C[C@@H]1[C@H](O)[C@@H](C)/C=C/C=C/CC/C=C/C=C/C=C/C=C/[C@H](O[C@H]2O[C@@H](C)[C@H](O)[C@@H](N)[C@H]2O)CC2O[C@](O)(C[C@@H](O)[C@H](O)CC[C@@H](O)C[C@@H](O)C[C@@H](O)CC(=O)O[C@H]1C)C[C@H](O)[C@H]2C(=O)O`, the Potency result in assay [1], in assay [2], in [7], in assay [8], in [9] and in assay [16] was “inactive” throughout. The Potency result in assay [10], in [17], in [11], in assay [12], in assay [19] and in assay [13] was “inactive” throughout. In [15], the Potency entry was “inactive”.

For `CC1(C)S[C@@H]2[C@H](N)C(=O)N2[C@H]1C(=O)O`, the Potency entry in assay [1], in assay [2], in assay [4], in assay [5], in assay [7] and in [8] was “inactive” throughout. The Potency result in assay [10], in [17], in assay [11], in assay [12], in assay [19] and in assay [13] was “inactive” each time. The Potency result in [18], in [14], in assay [15] and in [20] was “inactive” in each case. Also, the outcome in assay [3] was inactive.

`C[C@@H]1[C@H]2Cc3ccc(O)cc3[C@]1(C)CCN2C`: the Potency entry in [1], in [2], in [4], in assay [5], in assay [17] and in [11] was “inactive” throughout. Moreover, the Potency entry in assay [18] and in assay [14] was “inactive” each time. The result in assay [3] was inactive. In addition, the Potency in assay [6] was 89.3 µM (active); in [10], 50.2 µM (active).

As for `COc1cc(C[C@H](C)N)c(OC)cc1C`, the Potency result in assay [1], in [5], in assay [17], in [11], in assay [12] and in assay [19] was “inactive” in each case. In addition, the Potency result in assay [13], in [14] and in assay [15] was “inactive” each time. In addition, in [3], the compound was called inactive.

In the case of `CCN(CC)/[N+]([O-])=N/O`, the Potency result in [1], in assay [2], in [5], in assay [16], in assay [10] and in [17] was “inactive” each time. The Potency result in [11], in [18] and in [14] was “inactive” in each case. The call in assay [3] was inactive.

On to `C[C@@H]1[C@@H]2Cc3ccc(O)cc3[C@@]1(C)CCN2CCc1ccccc1`, for which the Potency entry in assay [5], in [11], in [12] and in assay [18] was “inactive” in each case. Moreover, the Potency was 3.81 µM (active) in assay [6], 9.57 µM (active) in assay [7], 7.6 µM (active) in assay [8] and 53.8 µM (active) in assay [10].

Turning to `C1CN(P2(N3CC3)=NP(N3CC3)(N3CC3)=NP(N3CC3)(N3CC3)=N2)CCO1` (stereo not drawn), the Potency result in [1], in assay [2], in assay [9], in assay [16], in assay [10] and in [17] was “inactive” each time. The Potency result in assay [12], in assay [19], in [13], in [18] and in [15] was “inactive” throughout. The result in assay [3] was inactive. Also, the Potency in assay [6] was 3.76 µM (active); in assay [7], 0.168 µM (active); in [8], 8.41 µM (active).

For the compound `CCCCNC(C)(C)[P+](=O)O`, the Potency result in assay [1], in [4], in assay [6], in [7], in assay [8] and in [10] was “inactive” in each case. For the same compound, the Potency result in assay [17], in [12], in assay [19], in [13], in [14] and in assay [15] was “inactive” each time. In addition, the outcome in assay [3] was inactive.

In the case of `CC[N+](C)(CC)CCOC(=O)C(O)(c1ccccc1)c1ccccc1`, the outcome in assay [3] was inactive. Besides, the Potency result in assay [4], in assay [5], in assay [7], in assay [8], in assay [9] and in assay [10] was “inactive” in each case. In addition, the Potency result in assay [17], in assay [11], in assay [12], in assay [19], in assay [13] and in assay [18] was “inactive” throughout. For the same compound, the Potency result in assay [15] and in [20] was “inactive” each time.

Consider `CCC1(c2ccccc2)C(=O)NC(=O)N(C(=O)c2ccccc2)C1=O` (stereo not drawn), for which the Potency result in [1], in assay [2], in assay [5], in assay [6], in assay [7] and in assay [9] was “inactive” throughout. Also, the Potency entry in assay [16], in assay [17], in [11], in assay [14] and in assay [15] was “inactive” in each case. In addition, the Potency in assay [20] is 28.2 µM (active).
